# From PubChem BioAssay (NCI)
# This is part of a sample that, as a whole, favours compounds with a hit. Of some 83,000 tested, about 20% had one in any assay.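 Note: values are percent growth. 100 is the growth of untreated cells, values between 100 and 0 indicate rising inhibition; between -100 and 0 indicates cell death.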 A number with no mark means an inactive call. Calls of active or inactive are those of the source. The calls were made as follows: active = growth percent below 10; inactive = the rest.
# System: HL-60(TB) leukemia
# Assay: NCI-60 one-dose screen, 48 h (100 = growth as untreated, 0 = no growth, -100 = all killed)
# Settings: 10 µM unless noted
row,Structure (SMILES),growth
1,O=C1/C(=C/c2ccc([N+](=O)[O-])s2)Oc2ccc(Cl)cc21,-20.6% (active)
2,COc1cccc2c1O/C(=C\c1ncc([N+](=O)[O-])n1C)C2=O,-14.8% (active)
3,CCCCCCN=C(N)CCCCCCCCCCC(N)=NCCCCCC,55.1%
4,COc1ccc(-c2cn(Cc3ccc4c(Br)cc(Br)c(O)c4n3)nn2)cc1,48.6%
5,O=C(/C=C/c1cn(-c2ccccc2)nc1-c1ccc(Cl)cc1)c1ccc(F)cc1,56.6%
6,c1ccc(CNc2ccc3nc(CCC4CCCCC4)[nH]c3c2)cc1,47%
7,CCN1C(=O)N(CC)C2C1NN=c1s/c(=C3\C(=O)N(CCC(C)C)c4ccccc43)c(=O)n12 (configuration not stated),-38.2% (active)
8,O=C1NC(=O)/C(=C/C=C/c2ccccc2)S1,-29.3% (active)
9,CC1C(=O)c2ccccc2CC1C(=O)O (configuration not stated),99.7%
10,CCN(CC)CCOC(=O)c1ccc(N=Nc2ccc(O)c(OC)c2)cc1,97.5%
11,COc1cc(/C=N\NC(=O)CN2CCN(c3cc4c(cc3F)c(=O)c(C(=O)N/N=C/c3ccc(O)c(OC)c3)cn4C3CC3)CC2)ccc1O,75.4%
12,CN1CCN(Cc2ccc(NC(=O)c3cncc(C#Cc4ccc(N)nc4)c3)cc2C(F)(F)F)CC1,-38.5% (active)
13,O=[N+]([O-])c1ccc(-c2cn3nc(-c4c[nH]c5ccccc45)sc3n2)cc1,95.3%
14,O=C(Nc1ccccc1)Nc1ccccc1CNc1nc(Nc2ccc(OCCN3CCCC3)cc2)ncc1Cl,-31.2% (active)
15,CC(C)[C@H](CN)NC[C@H](C)NS(=O)(=O)c1ccc(C(C)(C)C)cc1,95.4%
16,NC(N)=NC(N)=NCCCc1ccccc1,55.7% [100 µM]
17,CCN(CC)CCCC(C)Nc1cc(-c2ccc(C(F)(F)F)cc2)c(C#N)c2nc3ccccc3n12 (configuration not stated),-59.8% (active)
18,CCOc1cc(/C=C/C(=O)CC(=O)/C=C/c2ccc(OC(=O)CNCCN(CC)CC)c(OCC)c2)ccc1OC(=O)CNCCN(CC)CC,-30.5% (active)
19,CC(C)(C)OC(=O)N1Cc2cc3ccccc3nc2C1CO (configuration not stated),92.8%

row,Structure (SMILES),growth
1,O=C(Nc1ccc(/C=C2\SC(=O)N(Cc3ccc(OC(F)(F)F)cc3)C2=O)cc1)c1ccc(Cl)c([N+](=O)[O-])c1,71.3%
2,CCNc1nc(C(F)(F)F)nc2c1sc(=S)n2-c1ccccc1,98.9%
3,COc1ccc(N2CCN(Cc3cc(C(=O)/C=C/c4c[nH]c5ccccc45)ccc3O)CC2)cc1,99.9%
4,COC(=O)[C@]12CC[C@@H](C(C)=O)[C@@H]1[C@H]1CC[C@@H]3[C@@]4(C)C/C(=C/c5cccnc5)C(=O)C(C)(C)[C@@H]4CC[C@@]3(C)[C@]1(C)CC2,-2.67% (active)
5,Cc1n[nH]c(=O)n(/N=C\c2c[nH]c3ccccc23)c1=O,89.1%
6,Cc1cc(C(=O)c2ccccc2)cc(C)c1O,31.3%
7,O=C(COc1cccc(/C=C2\Oc3ccccc3C2=O)c1)c1ccc([N+](=O)[O-])cc1,83.7%
8,C=C1C(=O)O[C@H]2[C@H]1CC/C(Cn1cc(CCC)nn1)=C\CC[C@@]1(C)O[C@@H]21,-13.9% (active)
9,CCN(CC)CCn1c2ccc(OC)cc2c2sc3cc(O)ccc3c(=O)c21,31%
10,CS(=O)(=O)c1ccc(-c2[nH]c3ccc(F)cc3c2/C=N/O)cc1,101%
11,O=[N+]([O-])c1ccc(C(Br)c2ccc([N+](=O)[O-])cc2)cc1,57.6%
12,O=S1(=O)N(Cc2ccccc2)[C@@H](Cc2ccccc2)C2O[C@H]2[C@H](Cc2ccccc2)N1Cc1ccccc1 (some centres not stated),46%
13,CC1=C([Se]CC(OC(=O)[C@@H](CSSC(C)(C)C)NC(=O)C(C)(C)C)C(=O)NCCCCCC(=O)OCc2ccccc2)C(=O)c2ccccc2C1=O (some centres not stated),-24.4% (active)
14,COc1cc(Nc2ncccc2/C=C/C(=O)c2cc(OC)c(OC)c(OC)c2)cc(OC)c1OC,73.1%
15,C=CCN(CC#N)CC=C,106%
16,O=C1C(=O)N(Cc2ccc(-c3ccccc3)cc2)c2ccc(OC(F)(F)F)cc21,17.7%
17,Nc1nonc1-c1nc2ccccc2n1CC(=O)Nc1ccc2c(c1)COC2=O,100%
18,COc1ccc(-c2cc(-c3cc(OC)ccc3OC)nc(N)c2C#N)cc1,90.4%
